# Measurements as given in PubChem BioAssay (EPA / NIEHS).
# “And” between values parts separate entries of the source, which are not always exact repeats. Equal values may be shown once. Some compounds were tested as several samples or in several runs, with calls that do not always agree. The source made the active and inactive calls. How the source made its calls: active means hit-call score of the fitted dose curve at least 0.9, where 1 is the maximum; inactive means score below 0.9.
# Key:
# [1] = read-out: Transforming growth factor beta 1 (TGFb1), TGFB1 (gene 7040); test: BSK_KF3CT_TGFb1: BioMAP Diversity Plus: KF3CT Assay for Transforming growth factor beta 1 (TGFb1) Biomarker Activity (AID 2283072); conditions: primary human keratinocytes with fibroblasts; actives raise or lower the signal
# Outline: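 ELISA quantifies TGF-b1 at 24 h post-dose in a primary human skin co-culture of keratinocytes and fibroblasts, with gain or loss judged against DMSO. Parallel SRB total-protein staining flags overt cytotoxicity.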
# [2] = read-out: C-C motif chemokine 2 (Homo sapiens) (UniProt P13500); test: BSK_KF3CT_MCP1: BioMAP Diversity Plus: KF3CT Assay for Monocyte Chemoattractant Protein 1 (MCP1/CCL2) Biomarker Activity (AID 2283073); conditions: primary human keratinocytes with fibroblasts; actives raise or lower the signal
# Outline: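 Human keratinocyte–foreskin fibroblast co-culture; MCP-1 measured by ELISA 24 h after dosing. Bidirectional fit vs DMSO; cytotoxicity tracked by SRB total protein in parallel cultures.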
# [3] = read-out: Matrix Metallopeptidase 9 (MMP9), MMP9 (gene 4318); test: BSK_KF3CT_MMP9: BioMAP Diversity Plus: KF3CT Assay for Matrix Metallopeptidase 9 (MMP9) Biomarker Activity (AID 2283074); conditions: primary human keratinocytes with fibroblasts; actives raise or lower the signal;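 on AC50: MMP9 protein level quantified by ELISA in the co-culture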
# Outline: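 Values come from bidirectional fitting relative to DMSO of MMP-9 levels, which were measured by ELISA. Measurements were taken 24 h after chemical dosing of a keratinocyte and foreskin fibroblast co-culture.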
# [4] = read-out: urokinase plasminogen activator (uPA), PLAU (gene 5328); test: BSK_KF3CT_uPA: BioMAP Diversity Plus: KF3CT Assay for urokinase plasminogen activator (uPA) Biomarker Activity (AID 2283075); conditions: primary human keratinocytes with fibroblasts; actives raise or lower the signal
# Outline: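 Values derive from bidirectional fitting against DMSO controls. Keratinocyte/foreskin fibroblast co-cultures received chemical; 24 h later uPA was detected by ELISA, with SRB total-protein staining in parallel wells for overt cytotoxicity.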
# [5] = read-out: CD40, CD40 (gene 958); test: BSK_LPS_CD40: BioMAP Diversity Plus: LPS Assay for CD40 Biomarker Activity (AID 2283076); conditions: primary human HUVEC with PBMC; actives raise or lower the signal
# Outline: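 HUVEC plus PBMC co-culture stimulated with LPS; CD40 quantified by ELISA 24 h after compound dosing. Fitting was bidirectional relative to DMSO. SRB staining of parallel cultures flagged overt cytotoxicity.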
# [6] = read-out: E-selectin (Homo sapiens) (UniProt P16581); test: BSK_LPS_Eselectin: BioMAP Diversity Plus: LPS Assay for Eselectin Biomarker Activity (AID 2283077); conditions: primary human HUVEC with PBMC; actives raise or lower the signal
# Outline: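 Human umbilical vein endothelial cells co-cultured with PBMC under LPS stimulation; cell-surface E-selectin measured by ELISA 24 h after dosing. Change in either direction versus DMSO, with SRB total-protein staining in parallel cultures for cytotoxicity.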
# [7] = read-out: Interleukin-8 (IL8), CXCL8 (gene 3576); test: BSK_LPS_IL8: BioMAP Diversity Plus: LPS Assay for Interleukin-8 (IL8) Biomarker Activity (AID 2283078); conditions: primary human HUVEC with PBMC; actives raise or lower the signal
# Outline: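 Human umbilical vein endothelial cells co-cultured with PBMC, LPS-stimulated, exposed to compound for 24 h. IL-8 quantified by ELISA; fitted in both directions against DMSO, with SRB total-protein staining of parallel cultures for cytotoxicity.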
# [8] = BSK_LPS_SRB: Viability Assessment in the BioMAP Diversity Plus: LPS Assay (AID 2283079); conditions: primary human HUVEC with PBMC;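 further: total protein by sulforhodamine B absorbance as a cytotoxicity measure; measured one day after compound addition; fitted in both directions against DMSO so loss or gain of signal counts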
# Outline: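 Co-culture of human umbilical vein endothelial cells and PBMC, read 24 h after dosing. Total protein by 0.1% SRB staining after 10% TCA fixation, absorbance at 560 nm; bidirectional fit against DMSO.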
# [9] = read-out: Interleukin-1 alpha (IL1a), IL1A (gene 3552); test: BSK_LPS_IL1a: BioMAP Diversity Plus: LPS Assay for Interleukin-1 alpha (IL1a) Biomarker Activity (AID 2283080); conditions: primary human HUVEC with PBMC; actives raise or lower the signal
# Outline: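 Human umbilical vein endothelial cells co-cultured with PBMC and stimulated with LPS; IL-1a measured by ELISA 24 h after dosing. Bidirectional fitting against DMSO; cytotoxicity checked by SRB staining in parallel cultures.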
# [10] = read-out: Monocyte Chemoattractant Protein-1 (MCP1), CCL2 (gene 6347); test: BSK_LPS_MCP1: BioMAP Diversity Plus: LPS Assay for Monocyte Chemoattractant Protein-1 (MCP1) Biomarker Activity (AID 2283081); conditions: primary human HUVEC with PBMC; actives raise or lower the signal;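 on AC50: secreted MCP-1 protein quantified by ELISA in culture supernatant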
# Outline: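 Human umbilical vein endothelial cells co-cultured with PBMC, LPS-stimulated; secreted MCP-1 measured by ELISA 24 h after compound addition. Bidirectional curve fitting against DMSO baseline; SRB total-protein staining in parallel cultures for cytotoxicity.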
# Sequence of E-selectin (Homo sapiens) (P16581 whole entry, looked up): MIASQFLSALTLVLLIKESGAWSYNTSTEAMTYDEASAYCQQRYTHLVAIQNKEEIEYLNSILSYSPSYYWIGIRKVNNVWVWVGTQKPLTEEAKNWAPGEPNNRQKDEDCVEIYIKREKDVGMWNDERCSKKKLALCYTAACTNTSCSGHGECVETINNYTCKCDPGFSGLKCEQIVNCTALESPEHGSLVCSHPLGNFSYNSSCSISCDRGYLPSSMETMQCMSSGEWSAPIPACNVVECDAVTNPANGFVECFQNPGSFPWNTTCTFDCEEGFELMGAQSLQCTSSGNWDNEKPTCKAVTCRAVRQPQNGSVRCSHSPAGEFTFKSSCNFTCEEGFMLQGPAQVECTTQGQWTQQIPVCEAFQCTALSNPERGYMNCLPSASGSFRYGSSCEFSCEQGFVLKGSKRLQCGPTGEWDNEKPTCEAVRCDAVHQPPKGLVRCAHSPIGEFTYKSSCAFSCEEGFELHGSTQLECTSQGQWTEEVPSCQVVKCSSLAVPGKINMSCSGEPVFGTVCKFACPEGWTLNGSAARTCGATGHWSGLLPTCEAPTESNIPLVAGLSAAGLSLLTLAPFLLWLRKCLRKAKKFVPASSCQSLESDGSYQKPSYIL
SMILES,outcome [1],outcome [2],outcome [3],outcome [4],outcome [5],outcome [6],outcome [7],outcome [8],outcome [9],outcome [10],AC50 [2],AC50 [3],AC50 [4],AC50 [5],AC50 [6],AC50 [7],AC50 [8],AC50 [9],AC50 [10],AC50 [1]
CCNc1nc(Cl)nc(NCC)n1,inactive,inactive,inactive,inactive,inactive,inactive,inactive,inactive,inactive,inactive,,,,,,,,,,
C#CCOS(=O)OC1CCCCC1Oc1ccc(C(C)(C)C)cc1 (stereo not drawn),inactive,,,,,,,,,,10.2 µM (active),12.1 µM (active),14.3 µM (active),6.59 µM (active),4.28 µM (active),6.7 µM (active),12.6 µM (active),16.4 µM (active),20 µM (active),
COC(=O)C(C)Oc1ccc(Oc2ccc(Cl)cc2Cl)cc1 (stereo not drawn),inactive,inactive,inactive,inactive,inactive,inactive,inactive,inactive,inactive,inactive,,20 µM (active),21.1 µM (active) and 31.6 µM (active),29.2 µM (active) and 34.7 µM (active),,,,,28.9 µM (active),
CCCN(CCC)c1c([N+](=O)[O-])cc(S(N)(=O)=O)cc1[N+](=O)[O-],inactive,,inactive,inactive,,inactive,,,,inactive,,32.8 µM (active),,33.6 µM (active) [middle of 4 runs],36.9 µM (active) and 32.6 µM (active) and 36.7 µM (active),33.1 µM (active) [middle of 4 runs],31.8 µM (active) [middle of 4 runs],33.5 µM (active) [middle of 4 runs],37.8 µM (active) and 35.1 µM (active) and 33 µM (active),34.4 µM (active)
CO/C=C(/C(=O)OC)c1ccccc1Oc1cc(Oc2ccccc2C#N)ncn1,inactive,inactive,inactive,inactive,inactive,inactive,,,inactive,,,2.7 µM (active),,19.9 µM (active) and 10 µM (active) and 12.9 µM (active),10.9 µM (active) and 5.78 µM (active) and 5.72 µM (active),,,,27.1 µM (active) [middle of 4 runs],
CN(C)C(=S)SSC(=S)N(C)C,,,,,,,,,,,5.09 µM (active),7.1 µM (active),10.3 µM (active),24.7 µM (active),28.5 µM (active),26.5 µM (active),22.9 µM (active),16.1 µM (active),27.1 µM (active),8.71 µM (active)
CCCCNC(=O)OCC#CI,,,,,,,,,,,32.8 µM (active) and 20 µM (active),29.4 µM (active) and 13.7 µM (active),29.6 µM (active) and 15.1 µM (active),13.6 µM (active) and 9.3 µM (active),31.3 µM (active) and 29.8 µM (active),19 µM (active) and 16.3 µM (active),26.7 µM (active),23.2 µM (active) and 13 µM (active),30.9 µM (active) and 16.6 µM (active),30.1 µM (active) and 14.9 µM (active)
CCCC1COC(Cn2cncn2)(c2ccc(Cl)cc2Cl)O1 (stereo not drawn),inactive,inactive,inactive,inactive,,inactive,inactive,inactive,inactive,inactive,,,,20 µM (active),,,,,,
Cc1ccc(-c2c(Cl)nc(C#N)n2S(=O)(=O)N(C)C)cc1,inactive,inactive,,inactive,,,,,inactive,,,6.7 µM (active),,14.9 µM (active),39.2 µM (active),27.6 µM (active),26 µM (active),,29.6 µM (active),
Oc1ccccc1-c1ccccc1,inactive,inactive,inactive,inactive,inactive,inactive,inactive,inactive,inactive,inactive,,,,,,,,,,
CNC(=O)ON=CC(C)(C)SC,inactive,inactive,inactive,inactive,inactive,inactive,inactive,inactive,inactive,inactive,,,,,,,,,,
Cc1cc(Cl)ccc1OCC(=O)O,inactive,inactive,inactive,inactive,inactive,inactive,inactive,inactive,inactive,inactive,,,,,,,,,,
CC(C)Oc1cc(-n2nc(C(C)(C)C)oc2=O)c(Cl)cc1Cl,inactive,inactive,,inactive,,,,,,,,28.8 µM (active),,14.8 µM (active),31.3 µM (active),31.5 µM (active),29.3 µM (active),32.7 µM (active),30.2 µM (active),
C=CCC1=C(C)C(OC(=O)C2C(C=C(C)C)C2(C)C)CC1=O (stereo not drawn),inactive,inactive,,inactive,inactive,inactive,,,,,33.6 µM (active) and 36.4 µM (active) and 28.4 µM (active),33.6 µM (active) [middle of 4 runs],33.8 µM (active) and 33.3 µM (active),24.2 µM (active) and 21 µM (active) and 27.6 µM (active),31.5 µM (active) and 33.3 µM (active) and 33.1 µM (active),32 µM (active) [middle of 4 runs],33.1 µM (active) [middle of 4 runs],34.3 µM (active) [middle of 4 runs],35.7 µM (active) [middle of 4 runs],26.6 µM (active) and 33.3 µM (active) and 21 µM (active)
